A selection: hits, their analogues and other compounds. The true share with any hit is near 18%.
DT40 TDP1 no CPT: qHTS for Inhibitors of human tyrosyl-DNA phosphodiesterase 1 (TDP1): qHTS in cells in absence of CPT; DT40 Tdp1-/- hTDP1 cells, no CPT, ATP luminescence, 48 h; Potency, µM (top dose mostly 46.2 µM), without a hit: at the highest dose activity change, negative = growth inhibition, usual class: inhibitors; 420,000 tested, 15% active; AID 686978, 2013; also: potency is read from the fitted curve at half-maximal effect; % is scaled to controls: 0 for no effect and ±100 for the full control effect; nearly all actives have a fitted effect of over 55% in size
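No-CPT arm: Tdp1-/-;hTDP1 DT40 cells (400/well) plus compounds, incubated ≥48 hr at 37 °C. Readout CellTiter-Glo luminescence.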
HepG2 viability: qHTS for Inhibitors of TGF-b: Cytotox Counterscreen; 410,000 tested, 0.76% active; HepG2 CAGA-GFP viability, ATP luminescence, 18 h; Potency, µM (top dose mostly 46.1 µM), for the others: at the top dose activity change, negative = cytotoxicity, most hits filed as cytotoxic; AID 588856, 2011; also: potency is read from the fitted curve at half-maximal effect
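CellTiter-Glo luminescence gave cytotoxicity after 18 hours at 37 degrees C. The cells were HepG2 CAGA-GFP in 1% FBS DMEM, stimulated with 500 pg/mL TGF-beta after compound addition. %Activity was normalised to no-cell wells (complete cell-killing) and DMSO (no toxicity), and curves were fitted and classified.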
TDP1 block: qHTS Assay for Inhibitors of Tyrosyl-DNA Phosphodiesterase (TDP1); Tyrosyl-DNA phosphodiesterase 1 (Homo sapiens), Q9NUW8; recombinant TDP1, AlphaScreen DNA substrate cleavage; Potency, µM (highest dose often 130 µM), inactives show at the top dose activity change, negative = inhibition, most hits filed as inhibitors; 350,000 tested, 0.28% active; AID 485290, 2010; also: potency is read from the fitted curve at half-maximal effect; % is scaled to controls: 0 for no effect and ±100 for the full control effect; nearly all actives have a fitted effect of over 40% in size
Target sequence (Q9NUW8 whole entry, looked up): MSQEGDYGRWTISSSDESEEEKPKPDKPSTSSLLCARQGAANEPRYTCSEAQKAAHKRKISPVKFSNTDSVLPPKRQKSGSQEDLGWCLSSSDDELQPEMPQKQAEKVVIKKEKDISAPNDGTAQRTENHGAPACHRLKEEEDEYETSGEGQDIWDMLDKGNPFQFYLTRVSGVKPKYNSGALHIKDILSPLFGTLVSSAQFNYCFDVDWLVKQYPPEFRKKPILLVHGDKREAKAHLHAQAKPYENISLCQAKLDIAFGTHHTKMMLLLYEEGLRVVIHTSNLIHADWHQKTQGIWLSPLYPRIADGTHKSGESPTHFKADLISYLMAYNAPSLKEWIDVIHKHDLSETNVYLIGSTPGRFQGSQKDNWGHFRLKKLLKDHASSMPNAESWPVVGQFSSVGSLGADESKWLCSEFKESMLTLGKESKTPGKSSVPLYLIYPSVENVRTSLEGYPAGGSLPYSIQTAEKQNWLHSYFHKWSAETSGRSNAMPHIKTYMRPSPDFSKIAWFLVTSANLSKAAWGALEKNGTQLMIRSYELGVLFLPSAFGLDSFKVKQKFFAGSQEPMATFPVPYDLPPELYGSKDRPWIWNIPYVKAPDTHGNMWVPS
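Enzyme-compound mixtures sat 15 min at room temperature, followed by a 5 min reaction with 15 nM final substrate and 10 min with AlphaScreen beads. Recombinant human Tdp1 was used at 1 nM final.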
IL1B secr inh: qHTS for Inhibitors of Inflammasome Signaling: IL-1-beta AlphaLISA Primary Screen; THP-1 LPS/ATP IL-1B secretion, AlphaLISA, 16 h; hits give low values; activity change, % at 57.5 µM; 360,000 tested, 4.7% active; in the data active = activity change below about -50%; inconclusive = mostly about -30% to -49%; also: % is scaled to controls: 0 for no effect and ±100 for the full control effect
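THP-1 cells pretreated 1 hr with compounds (up to 57.5 uM final), then stimulated with LPS (250 ng/mL final) plus ATP (1.25 mM final); secreted IL-1B measured by AlphaLISA after 16 hr, decreased signal indicating inhibition.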
TGFb SMAD3 inh: qHTS for Inhibitors of TGF-b. 410,000 tested, 1.2% active. Potency, µM (titrated, usually from 46.1 µM), for the others: at the highest dose activity, negative = inhibition, hits mostly inhibitors. HepG2 CAGA-GFP TGF-b/SMAD3 reporter, GFP fluorescence, 18 h; TGF-beta stimulated, 500 pg/mL final; also: potency is read from the fitted curve at half-maximal effect; % is scaled to controls: 0 for no effect and ±100 for the full control effect; nearly all actives have a fitted effect of over 65% in size
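Inhibition was scored as loss of TGF-beta-induced (500 pg/mL final, 18 hours, 37 degrees C) GFP in HEPG2 cells carrying a CAGA-GFP reporter, in DMEM with 1% FBS. Well GFP was summed per cell; Activity was normalised to unstimulated and stimulated DMSO wells, then concentration-response fitting.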
DT40 TDP1 CPT: qHTS for Inhibitors of human tyrosyl-DNA phosphodiesterase 1 (TDP1): qHTS in cells in presence of CPT | Potency, µM (highest dose often 46.2 µM), without a hit: at the top dose activity change, negative = growth inhibition, most hits filed as inhibitors | chicken DT40 Tdp1-/-;hTDP1 cells + 20 nM CPT, ATP luminescence, 48 h | 420,000 tested, 12% active | AID 686979, 2013; also: potency is read from the fitted curve at half-maximal effect; % is scaled to controls: 0 for no effect and ±100 for the full control effect; nearly all actives have a fitted effect of over 55% in size
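Chicken DT40 Tdp1-/- cells stably complemented with human TDP1 were seeded at 400 cells/well in medium containing 20 nM camptothecin, exposed to pin-transferred compounds, and grown at 37 °C for at least 48 hr. Viability was read as ATP luminescence.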
* = called active by the depositor; ? = inconclusive; . = no result given; [ ] = remark or other dose. Unless noted, calls follow the shape of the dose curve; as a rule, active = well fitted curve in the direction sought with a large enough effect; inconclusive = small, poorly fitted or top-dose-only effect, or another doubt; inactive = no such curve, though single readings can be large; an effect the other way counts as inactive or inconclusive.

SMILES	DT40 TDP1 no CPT	HepG2 viability	TDP1 block	IL1B secr inh	TGFb SMAD3 inh	DT40 TDP1 CPT
CCc1nc2c(OCc3ccc(Cl)cc3Cl)cccn2c1N(C=O)Cc1ccc(OC)cc1	23.1µM*	-17.6%	.	-67.4*	?	?
CCC1CN(CCNC(=O)C2CCCCN2C)Cc2cc(OC)ccc2O1 (configuration not stated)	-7.2%	.	.	.	.	3.9%[9.04 µM]
Cc1sc2ncn(CC(=O)N3CCN(c4ccccc4)CC3)c(=O)c2c1S(=O)(=O)N1CCN(c2ncccn2)CC1	?	-25.5%	0.0%	.	?	?
CNC(=O)OCc1nc(SSC(C)(C)C)n(C)c1COC(=O)NC	2.06µM*	-77.2%	.	-100.0*	11.2µM*	2.06µM*
C=C(CC[C@]12OC(C(=O)O)C(O)(C(=O)O)C(C(=O)O)(O1)C(OC(=O)/C=C/[C@@H](C)C[C@@H](C)CC)C2O)[C@@H](OC(C)=O)[C@H](C)Cc1ccccc1 (some centres not stated)	7.94µM*	8.1%	.	.	4.4%	8.91µM*
O=C(c1ccc(F)cc1)C1CCN(C(=O)NCc2ccccc2)CC1	23.1µM*	-4.1%	2.0%	-4.7	0.9%	16.4µM*
CCC(C)Sc1ccc(-c2nc3ccc(C)cn3c2NCc2ccccc2)cc1 (configuration not stated)	16.4µM*	-19.6%	4.7%	?	?	23.1µM*
CCOc1ccc(C(=O)NCCc2cnc[nH]2)cc1	3.2%	-1.2%	.	31.8	-2.3%	23.4%
S=C(NCCc1ccccc1)N1CCC2CC1c1c(Cl)cccc12 (configuration not stated)	16.4µM*	-15.2%	.	-7.4	-23.5%	?
CCOc1ccccc1NC(=O)/C(C#N)=C/c1c(C)nn(-c2ccc(F)cc2)c1Cl	-19.5%	-2.5%	-1.1%	-9.9	-16.3%	13µM*
CCOc1ccc(C2=NC(c3cccs3)=Nc3ccc(CC)cc3N2)cc1OCC	18.4µM*	-0.6%	11.6%	.	0.6%	?
Fc1ccc(/C=N/Nc2nc3ccccc3[nH]2)cc1F	?	-5.3%	8.9%	?	-27.6%	?
Cc1ccc(S(=O)(=O)N2CCN(S(=O)(=O)c3ccc(C)cc3)C2c2ccccc2)cc1	?	-0.6%	3.6%	23.1	?	17.8µM*
COc1cc([N+](=O)[O-])c2nc(C(=O)O)ccc2c1	-23.3%	-0.6%	.	0.0	2.1%	-23.6%
CC(=O)N1CCN(C(=O)c2cc(=O)c3ccccc3o2)CC1	3.9%	6.0%	13.9%	-8.8	-2.4%	2.4%
CN(CCCC(=O)N1CCCC(C(N)=O)C1)S(=O)(=O)c1ccc(F)cc1 (configuration not stated)	-2.6%	-5.6%	.	17.5	-3.2%	-8.3%
COc1coc(C(O)CN)cc1=O (configuration not stated)	-4.5%	8.4%	5.3%	4.4	-6.5%	-7.3%
CCCn1cc(S(=O)(=O)c2ccccc2)c(=O)c2cc(F)c(N3CCCC3)cc21	?	5.3%	6.6%	.	-3.6%	?
CCOc1ccc(S(=O)(=O)NCCC(=O)NC2CCN(Cc3ccccc3)CC2)cc1	-17.4%	1.8%	.	-1.5	7.8%	-15.7%
O=C(Nc1ccccc1N1CCCCC1)c1ccc(-c2ccc(Cl)cc2)o1	4.11µM*	15.4%	-2.7%	26.2	?	3.26µM*
COc1ccc(/C=N/Nc2nc3ccccc3[nH]2)c(OC)c1OC	?	-9.6%	9.4%	-1.8	7.2%	?
CCOC(=O)N1CCC(NC(=O)c2cnn(-c3ccc(C)cc3)c2-n2cccc2)CC1	25.9µM*	-3.3%	2.8%	.	-3.0%	?
CCOc1cc(/C=C2\SC(=O)N(CC(=O)Nc3ccccc3F)C2=O)cc([N+](=O)[O-])c1O	20.6µM*	-35.0%	7.2%	-19.9	2.5%	8.2µM*
Cc1nc2ccc(S(=O)(=O)CCC(=O)Nc3ccc(C(C)C)cc3)cc2s1	?	-16.7%	5.1%	.	?	?
Cc1ccnc(NC(=O)Nc2ccc3c(c2)N(C)C(=O)CS3)c1	?	5.4%	.	?	?	?
SMILES	DT40 TDP1 no CPT	HepG2 viability	TDP1 block	IL1B secr inh	TGFb SMAD3 inh	DT40 TDP1 CPT
COc1ccc(C(=O)N2CCC3(CC2)CN(c2ncccn2)C3)cc1	-23.6%	.	.	.	.	-7.3%
CC(C)(C)c1ccc(C(=O)N2CCC2(C)C(=O)NCc2cccs2)cc1 (configuration not stated)	0.651µM*	-27.1%	.	0.0	-20.9%	6.51µM*
COc1cccc(-c2cnc3c(NC(C)=O)cc(-c4ccc(C(=O)N5CCOCC5)cc4)cn23)c1	18.4µM*	-3.2%	.	?	-5.1%	20.6µM*
CC(=O)Nc1cccc(NC(=O)C2(c3cccs3)CCOCC2)c1	-7.0%	-16.1%	2.6%	.	-28.2%	-0.5%
Cc1cc2oc(C(=O)Nc3c(C(=O)Nc4ccccc4)oc4ccccc34)cc(=O)c2cc1C	?	-3.3%	7.4%	.	3.3%	-2.9%
CCCc1c(C(=O)OCC)nnc2c(-c3ccccc3)c(C)nn12	-24.1%	3.5%	1.9%	.	0.8%	?
Cc1ccc(S(=O)(=O)N2C[C@@H]3[C@H]4CC[C@H](C4)[C@@H]3[C@@H](C)[C@H]2C#N)cc1	?	0.4%	-1.2%[56.1 µM]	18.1	-6.7%	20.6µM*
CCOC(=O)C1=C(Nc2ccccc2)CC(C)(O)C(C(=O)OCC)C1c1ccc(Br)cc1 (configuration not stated)	16.4µM*	-6.7%	8.0%	-27.3	?	?
Cc1[nH]n(C(N)=S)c(=O)c1N=Nc1cc(-c2ccc(Br)cc2)[nH]n1	2.91µM*	7.2%	8.0%	5.9	1.4%	3.26µM*
CC(C)c1ccc(CN2CCSCC2)cc1	-15.2%	-1.8%	.	0.3	19.8%	1.9%
Nc1nonc1-c1nc2ccccc2n1CC(=O)N/N=C\c1ccc(-c2ccc(Cl)cc2)o1	3.66µM*	-87.2%	5.0%	?	0.0%	7.31µM*
CCOC(=O)N1CCN(C(=O)c2cnn(-c3cccc(C)c3)c2-n2cccc2)CC1	?	-11.9%	5.3%	.	-9.0%	?
COCCNc1nnc(SCC(=O)Nc2sc3c(c2C(=O)c2ccccc2)CCCC3)s1	?	-19.7%	0.0%	?	?	20.6µM*
CCOC(=O)[C@H]1[C@H]2COc3ccc(Cl)cc3[C@@H]2N2C(=O)CN(Cc3ccccc3)C(=O)[C@@]12C	20.6µM*	-18.4%	1.1%	-7.9	0.6%	?
C[C@H]1CN([C@@H](C)CO)C(=O)CCCn2nncc2CO[C@H]1CN(C)C(=O)NC1CCCCC1	1.1%	-25.5%	.	24.7	-1.4%	-11.3%
